High-throughput results (PubChem BioAssay)
This excerpt belongs to a sample that is enriched for hits.
HT1080 IDH1KD tx: toxicity to HT-1080 IDH1 knockdown cells (counter line); HT-1080 IDH1 knockdown viability, ATP luminescence, 48 h; Potency, µM (doses to about 46.1 µM), without a hit: at the top dose activity, negative = toxicity, usual class: cytotoxic; 360,000 compounds, 2% hits; AID 686971;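 also: potency is read from the fitted curve at half-maximal effect; 0% = DMSO wells and -100% = cell-free medium wells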
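In this qHTS, HT-1080 cells depleted of IDH1 are exposed for 48 h at 37 °C to compound titrations. Toxicity is scored from CellTiter-Glo luminescence, with DMSO as full viability and medium alone as none.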
TDP1 cell noCPT: qHTS for Inhibitors of human tyrosyl-DNA phosphodiesterase 1 (TDP1): qHTS in cells in absence of CPT. AID 686978, 2013. DT40 Tdp1-/- hTDP1 cells, no CPT, ATP luminescence, 48 h. 420,000 compounds, 15% hits. Potency, µM (series often up to 46.2 µM), for the others: at the highest dose activity change, negative = growth inhibition, usual class: inhibitors; also: potency is read from the fitted curve at half-maximal effect; nearly all actives have a fitted effect of over 55% in size
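Readout: luminescence from CellTiter-Glo after 30 min in the dark at RT. Cells: DT40 Tdp1-/- with stable hTDP1, 400/well. Exposure: compounds alone, ≥48 hr, 37 °C.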
DT40 TDP1 CPT: DT40-hTDP1 cell growth loss with CPT; chicken DT40 Tdp1-/-;hTDP1 cells + 20 nM CPT, ATP luminescence, 48 h; Potency, µM (titrated, usually from 46.2 µM), inactives show top-dose activity change, negative = growth inhibition, most hits filed as inhibitors; 420,000 compounds, 12% hits; also: potency is read from the fitted curve at half-maximal effect; nearly all actives have a fitted effect of over 55% in size
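Chicken DT40 Tdp1-/- cells stably complemented with human TDP1 were seeded at 400 cells/well in medium containing 20 nM camptothecin, exposed to pin-transferred compounds, and grown at 37 °C for at least 48 hr. Viability was read as ATP luminescence.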
HT1080-NT tox: kills 2HG-producing HT-1080-NT fibrosarcoma cells; HT-1080-NT fibrosarcoma viability, CellTiter-Glo ATP luminescence, 48 h; Potency, µM (series often up to 46.1 µM), without a hit: at the top dose activity, negative = less viability, hits mostly cytotoxic; 360,000 compounds, 1.6% hits;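 also: NT is the 2HG producing partner of a matched IDH1 knockdown line; potency is read from the fitted curve at half-maximal effect; 0% = DMSO-treated cells and -100% = media-only wells without cells; nearly all actives have a fitted effect of over 55% in size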
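Read-out is CellTiter-Glo luminescence after 10 minutes at room temperature, following 48 hours' compound treatment of HT-1080-NT cells (750 cells/well, RPMI, 5% FBS, 37 degrees C).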
IL-1B inflam inh: inhibitors of inflammasome signaling (IL-1 beta secretion). THP-1 LPS/ATP IL-1B secretion, AlphaLISA, 16 h; hits give low values. activity change, % at 57.5 µM. 360,000 compounds, 4.7% hits. AID 743279; in the data active = activity change below about -50%; inconclusive = mostly about -30% to -49%
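THP-1 cells pretreated 1 hr with compounds (up to 57.5 uM final), then stimulated with LPS (250 ng/mL final) plus ATP (1.25 mM final); secreted IL-1B measured by AlphaLISA after 16 hr, decreased signal indicating inhibition.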
ALOX12 inh: inhibitors of human 12S-lipoxygenase ALOX12; P18054; purified 12hLO, xylenol orange hydroperoxide absorbance; Potency, µM (highest dose often 108 µM), for inactives: at the top dose activity change, negative = inhibition, most hits filed as inhibitors; 580,000 compounds, 1.1% hits; AID 1671190; also: potency is read from the fitted curve at half-maximal effect
Target sequence (P18054 whole entry, looked up): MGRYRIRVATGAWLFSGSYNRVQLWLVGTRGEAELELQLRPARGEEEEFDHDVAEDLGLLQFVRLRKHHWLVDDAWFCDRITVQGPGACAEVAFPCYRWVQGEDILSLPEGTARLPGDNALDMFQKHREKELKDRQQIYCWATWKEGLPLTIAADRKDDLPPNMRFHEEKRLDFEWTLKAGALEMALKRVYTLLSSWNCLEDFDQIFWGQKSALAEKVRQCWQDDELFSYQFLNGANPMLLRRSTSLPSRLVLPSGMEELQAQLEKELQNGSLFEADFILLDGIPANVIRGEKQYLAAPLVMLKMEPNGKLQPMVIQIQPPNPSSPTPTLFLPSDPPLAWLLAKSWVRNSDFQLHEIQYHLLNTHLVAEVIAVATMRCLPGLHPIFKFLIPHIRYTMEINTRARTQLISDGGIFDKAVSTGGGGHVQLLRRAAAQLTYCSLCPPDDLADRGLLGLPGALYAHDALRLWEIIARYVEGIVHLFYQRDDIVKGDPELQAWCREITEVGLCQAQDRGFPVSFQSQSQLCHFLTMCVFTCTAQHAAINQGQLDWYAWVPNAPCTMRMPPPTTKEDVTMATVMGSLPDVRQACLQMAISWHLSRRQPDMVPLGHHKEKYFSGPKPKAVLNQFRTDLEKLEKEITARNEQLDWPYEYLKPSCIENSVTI
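Purified human 12hLO (150 nM final) in 25 mM Hepes, 0.01% Triton X-100, pH 7.0 was preincubated 15 min at room temperature with compound. Then 40 uM arachidonic acid was added, 30 min. Hydroperoxide was read by Fe-XO absorbance ratio 573/405 nm.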
* = called active by the depositor; i = inactive; u = inconclusive; x = no result given; [ ] = another dose, or the depositor's remark. Unless noted, calls follow the shape of the dose curve; as a rule, active = well fitted curve in the direction sought with a large enough effect; inconclusive = small, poorly fitted or top-dose-only effect, or another doubt; inactive = no such curve, though single readings can be large; an effect the other way counts as inactive or inconclusive. Unless noted, % is scaled to controls: 0 for no effect and ±100 for the full control effect.

SMILES	HT1080 IDH1KD tx	TDP1 cell noCPT	DT40 TDP1 CPT	HT1080-NT tox	IL-1B inflam inh	ALOX12 inh
CC(c1ccccc1)N1C(=O)c2ccc(C(=O)Nc3ccc(Br)cc3C(=O)O)cc2C1=O (configuration not stated)	10.8%	u	2.06µM*	4.3%	13.9	x
CCCn1c(N)c(C(=O)CSc2nc(C)cs2)c(=O)[nH]c1=O	-1.3%	14.6µM*	u	1.9%	-10.6	0.8%
Cc1ccccc1NCC(=O)N=Nc1c(O)[nH]c2ccc([N+](=O)[O-])cc12	-29.7%	u	u	u	83.9	-6.1%
Cc1cccc(C(=O)NC(NC(C)(C)C)C(Cl)(Cl)Cl)c1 (configuration not stated)	x	x	x	x	x	-7.5%
O=C1Cc2cc(-c3csc(NC4CCCCC4)n3)cc3c2N1CCC3	x	x	x	x	x	11.2µM*
COc1cccc(/C=N/NC(=O)c2[nH]c(C)c(C(=O)N/N=C/c3cccc(OC)c3)c2C)c1	-14.2%	u	u	-10.2%	-22.6	-4.1%
CCN(CC)Cc1ccc2c(c1)CN(C(=O)COc1ccc(C)cc1)CCO2	x	x	x	x	x	-1.7%
Cc1ccc(C)n1-c1nnc(N2CCC(C(=O)Nc3ccccc3Br)CC2)s1	x	16.4µM*	u	x	x	-12.5%
CCC(C)C(=O)OCc1cc(=O)oc2cc(O)ccc12 (configuration not stated)	x	x	x	x	x	-25.1%
COc1cc(C(=O)Nc2ccc(S(=O)(=O)NC(C)(C)C)cc2)cc(OC)c1OC	-15.0%	u	-27.5%	0.4%	-8.1	-14.1%
O=C(NCc1cc(C(F)(F)F)ccc1Cl)c1cccc2c1C(=O)c1ccc(N3CCOCC3)cc1S2(=O)=O	-0.4%	20.6µM*	18.4µM*	0.0%	9.1	u
Cc1csc2c(N3CCN(C(=O)c4ccc(C(C)(C)C)cc4)CC3)ncnc12	u	4.11µM*	u	18.4µM*	-8.9	243.4%
O=C(c1ccccc1F)N1CCN(c2ccccc2)CC1	-8.2%	-5.3%	-2.2%	15.7%	-17.2	-12.4%
Cc1ccc(C(=O)OCC(=O)N2CCC(C)CC2)cc1S(=O)(=O)N1CCCCC1	0.1%	u	-13.9%	5.8%	i	u
Cc1nc(/C=C/C(=O)NCc2ccccn2)cs1	x	x	x	x	x	50.0%
Nc1nc(-c2ccc3c(c2)CCC(=O)N3)cs1	0.5%	0.4%	u	1.2%	-21.5	-18.5%
c1cncc(CNc2ncnc3ccc(-c4ccoc4)cc23)c1	x	u	10.3µM*	x	x	-1.1%
Cc1cc([N+](=O)[O-])ccc1NC(=S)NC(=O)C(c1ccccc1)c1ccccc1	u	16.4µM*	u	u	-1.6	-24.9%
O=C(NCCN1CCN(c2ccccc2)CC1)c1cccc(Br)c1	u	14.1µM*	u	u	-28.7	-11.2%
COc1ccc(NCc2nc3ccccc3n2CCOc2ccccc2C)cc1	x	u	18.4µM*	x	x	3.3%
COc1ccc(OC)c(CC(=O)N2CCc3cc(OC)c(OC)cc3C2)c1	-3.4%	u	0.13µM*	0.0%	-2.1	0.6%
